Experimental data as given in the supplement of paper PMC11732987, “Enantioselective OTUD7B fragment discovery through chemoproteomics screening and high-throughput optimisation” (Communications Chemistry, 2025).

Key:
Experiment in all cases: log2 ratio of Biotin-Ahx-Ub-VS probe labelling (fragment/DMSO); higher = less target engagement (more negative = stronger competition), active = hit call of the paper (q ≤ 0.05, log2 ratio ≤ -1)
Conditions in all cases: compound concentration: 200 uM; treatment time: 3 h
USP42 = target: T1, USP42 (UniProt Q9H9J4)
T1 sequence (whole entry): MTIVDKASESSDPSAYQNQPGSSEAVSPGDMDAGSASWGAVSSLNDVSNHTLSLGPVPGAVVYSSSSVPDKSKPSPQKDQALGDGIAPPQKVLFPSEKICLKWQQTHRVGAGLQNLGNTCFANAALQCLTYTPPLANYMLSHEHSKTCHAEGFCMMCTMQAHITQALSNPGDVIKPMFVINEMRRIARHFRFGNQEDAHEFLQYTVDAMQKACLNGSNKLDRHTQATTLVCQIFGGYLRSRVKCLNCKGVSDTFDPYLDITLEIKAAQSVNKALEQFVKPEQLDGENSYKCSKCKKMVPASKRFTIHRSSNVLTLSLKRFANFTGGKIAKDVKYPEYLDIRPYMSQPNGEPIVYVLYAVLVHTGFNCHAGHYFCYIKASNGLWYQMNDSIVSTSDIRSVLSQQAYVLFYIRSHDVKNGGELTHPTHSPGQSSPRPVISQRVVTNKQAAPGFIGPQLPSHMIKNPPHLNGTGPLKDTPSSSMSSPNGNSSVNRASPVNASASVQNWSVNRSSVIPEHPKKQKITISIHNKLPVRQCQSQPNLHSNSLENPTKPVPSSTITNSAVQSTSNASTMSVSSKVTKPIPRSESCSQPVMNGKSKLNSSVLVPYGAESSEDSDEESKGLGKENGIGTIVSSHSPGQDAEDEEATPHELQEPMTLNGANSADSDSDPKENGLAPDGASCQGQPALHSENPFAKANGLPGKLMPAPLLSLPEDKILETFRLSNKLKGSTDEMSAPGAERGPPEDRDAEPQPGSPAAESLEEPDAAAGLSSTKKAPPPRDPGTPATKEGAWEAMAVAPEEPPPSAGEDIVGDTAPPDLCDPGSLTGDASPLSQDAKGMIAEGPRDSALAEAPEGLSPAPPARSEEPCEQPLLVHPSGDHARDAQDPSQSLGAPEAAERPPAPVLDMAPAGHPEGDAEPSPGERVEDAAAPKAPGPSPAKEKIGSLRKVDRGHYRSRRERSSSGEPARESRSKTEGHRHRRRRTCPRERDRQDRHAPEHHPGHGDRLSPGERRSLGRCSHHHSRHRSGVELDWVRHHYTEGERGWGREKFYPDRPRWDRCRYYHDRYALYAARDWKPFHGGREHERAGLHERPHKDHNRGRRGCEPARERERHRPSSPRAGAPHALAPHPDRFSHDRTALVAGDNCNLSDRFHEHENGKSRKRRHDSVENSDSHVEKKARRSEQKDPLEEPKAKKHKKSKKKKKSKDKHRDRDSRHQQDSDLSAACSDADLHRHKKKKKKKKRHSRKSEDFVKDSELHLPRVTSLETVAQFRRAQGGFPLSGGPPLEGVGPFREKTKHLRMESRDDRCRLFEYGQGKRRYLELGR
How it was run: (§1)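 HEK293T lysate (495 µg per sample, in Tris/CHAPS/IGEPAL buffer with protease inhibitors) was exposed in triplicate for 3 h to fragment at 200 µM or to vehicle, then to Biotin-Ahx-Ub-VS at 0.5 µM final for 1 h. Labelled DUBs were enriched on NeutrAvidin, digested with LysC and trypsin, and analysed by diaPASEF LC-MS/MS. Spectronaut label-free quantities were normalised to the global median, and values are average log2 ratios of fragment over vehicle from an unpaired t-test. Only proteins with ≥2 unique peptides were used.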

USP46 = USP46 (UniProt P62068)
USP46, sequence (P62068 whole entry): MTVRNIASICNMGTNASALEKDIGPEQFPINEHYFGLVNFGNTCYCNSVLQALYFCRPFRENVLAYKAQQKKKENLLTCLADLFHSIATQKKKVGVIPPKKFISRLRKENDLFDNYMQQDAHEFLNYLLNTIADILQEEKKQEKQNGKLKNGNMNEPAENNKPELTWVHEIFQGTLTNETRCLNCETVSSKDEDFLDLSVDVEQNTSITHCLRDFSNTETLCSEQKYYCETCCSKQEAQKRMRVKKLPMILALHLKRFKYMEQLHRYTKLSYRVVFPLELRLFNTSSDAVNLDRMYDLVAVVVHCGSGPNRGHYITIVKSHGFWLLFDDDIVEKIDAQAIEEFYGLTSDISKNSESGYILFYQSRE
How it was run: as §1

USP47 = target: T2, USP47 (UniProt Q96K76)
T2 sequence (whole entry): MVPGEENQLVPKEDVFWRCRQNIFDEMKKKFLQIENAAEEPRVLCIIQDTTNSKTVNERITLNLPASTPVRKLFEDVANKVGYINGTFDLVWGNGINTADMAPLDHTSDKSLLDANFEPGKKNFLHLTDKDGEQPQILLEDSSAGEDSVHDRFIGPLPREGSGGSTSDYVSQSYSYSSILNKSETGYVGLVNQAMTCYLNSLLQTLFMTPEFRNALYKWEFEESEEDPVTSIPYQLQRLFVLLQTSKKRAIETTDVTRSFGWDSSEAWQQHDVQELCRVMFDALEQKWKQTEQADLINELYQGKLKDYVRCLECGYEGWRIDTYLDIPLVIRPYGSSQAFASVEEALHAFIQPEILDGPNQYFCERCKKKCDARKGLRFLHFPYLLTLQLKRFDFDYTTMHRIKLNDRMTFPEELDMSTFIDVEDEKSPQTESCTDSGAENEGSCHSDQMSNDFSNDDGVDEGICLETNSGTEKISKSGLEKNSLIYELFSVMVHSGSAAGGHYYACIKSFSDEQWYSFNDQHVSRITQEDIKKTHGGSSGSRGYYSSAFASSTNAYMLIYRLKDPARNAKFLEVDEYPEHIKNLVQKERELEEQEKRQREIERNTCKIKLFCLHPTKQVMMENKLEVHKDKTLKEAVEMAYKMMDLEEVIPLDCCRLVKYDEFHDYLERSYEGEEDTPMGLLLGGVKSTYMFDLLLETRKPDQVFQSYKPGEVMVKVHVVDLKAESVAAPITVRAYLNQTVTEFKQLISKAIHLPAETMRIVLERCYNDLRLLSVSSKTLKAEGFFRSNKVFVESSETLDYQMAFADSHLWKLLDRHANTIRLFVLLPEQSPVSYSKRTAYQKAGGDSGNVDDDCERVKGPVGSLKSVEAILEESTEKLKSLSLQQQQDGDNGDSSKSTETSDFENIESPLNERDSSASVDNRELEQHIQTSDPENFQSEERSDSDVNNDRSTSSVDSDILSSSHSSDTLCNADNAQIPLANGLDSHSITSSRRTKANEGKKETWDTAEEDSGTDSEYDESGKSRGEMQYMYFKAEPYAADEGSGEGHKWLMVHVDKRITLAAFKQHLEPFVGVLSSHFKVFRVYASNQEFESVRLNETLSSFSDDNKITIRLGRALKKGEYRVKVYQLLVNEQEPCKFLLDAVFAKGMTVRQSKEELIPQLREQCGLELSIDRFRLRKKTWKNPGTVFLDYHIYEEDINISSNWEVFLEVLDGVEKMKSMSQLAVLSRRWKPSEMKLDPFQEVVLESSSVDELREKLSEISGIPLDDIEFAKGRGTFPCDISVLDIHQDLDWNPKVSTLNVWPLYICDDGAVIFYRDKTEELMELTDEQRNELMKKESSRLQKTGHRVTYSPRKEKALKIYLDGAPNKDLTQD
How it was run: as §1

USP48 = target: T3, USP48 (UniProt Q86UV5)
T3 sequence (whole entry): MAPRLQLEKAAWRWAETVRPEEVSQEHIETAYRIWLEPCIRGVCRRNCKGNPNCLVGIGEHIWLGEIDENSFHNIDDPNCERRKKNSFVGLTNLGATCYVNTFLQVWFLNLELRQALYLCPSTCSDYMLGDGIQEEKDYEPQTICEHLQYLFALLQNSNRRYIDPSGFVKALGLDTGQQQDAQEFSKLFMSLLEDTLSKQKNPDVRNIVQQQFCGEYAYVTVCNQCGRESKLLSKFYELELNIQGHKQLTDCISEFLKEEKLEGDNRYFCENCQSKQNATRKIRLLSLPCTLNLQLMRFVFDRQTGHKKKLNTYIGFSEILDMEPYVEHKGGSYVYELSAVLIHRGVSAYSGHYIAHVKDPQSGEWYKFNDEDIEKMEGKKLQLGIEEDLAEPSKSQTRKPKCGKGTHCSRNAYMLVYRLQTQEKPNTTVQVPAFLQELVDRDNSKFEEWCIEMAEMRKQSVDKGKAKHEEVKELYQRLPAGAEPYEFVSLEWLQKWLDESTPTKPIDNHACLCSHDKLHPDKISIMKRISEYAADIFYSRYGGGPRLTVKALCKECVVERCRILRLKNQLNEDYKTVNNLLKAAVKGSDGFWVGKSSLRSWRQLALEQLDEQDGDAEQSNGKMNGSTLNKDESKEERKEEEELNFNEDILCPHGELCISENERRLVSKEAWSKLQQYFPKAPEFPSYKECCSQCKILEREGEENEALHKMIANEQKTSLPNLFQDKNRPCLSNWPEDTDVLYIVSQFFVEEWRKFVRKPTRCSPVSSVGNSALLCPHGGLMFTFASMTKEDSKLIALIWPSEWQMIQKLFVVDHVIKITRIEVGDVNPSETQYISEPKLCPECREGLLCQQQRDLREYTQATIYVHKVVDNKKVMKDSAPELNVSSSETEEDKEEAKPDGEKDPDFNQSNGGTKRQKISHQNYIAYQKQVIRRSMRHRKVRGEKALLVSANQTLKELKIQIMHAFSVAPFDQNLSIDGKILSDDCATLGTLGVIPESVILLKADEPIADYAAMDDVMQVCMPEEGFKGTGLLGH
How it was run: as §1

USP5 = target: T4, USP5 (UniProt P45974)
T4 sequence (whole entry): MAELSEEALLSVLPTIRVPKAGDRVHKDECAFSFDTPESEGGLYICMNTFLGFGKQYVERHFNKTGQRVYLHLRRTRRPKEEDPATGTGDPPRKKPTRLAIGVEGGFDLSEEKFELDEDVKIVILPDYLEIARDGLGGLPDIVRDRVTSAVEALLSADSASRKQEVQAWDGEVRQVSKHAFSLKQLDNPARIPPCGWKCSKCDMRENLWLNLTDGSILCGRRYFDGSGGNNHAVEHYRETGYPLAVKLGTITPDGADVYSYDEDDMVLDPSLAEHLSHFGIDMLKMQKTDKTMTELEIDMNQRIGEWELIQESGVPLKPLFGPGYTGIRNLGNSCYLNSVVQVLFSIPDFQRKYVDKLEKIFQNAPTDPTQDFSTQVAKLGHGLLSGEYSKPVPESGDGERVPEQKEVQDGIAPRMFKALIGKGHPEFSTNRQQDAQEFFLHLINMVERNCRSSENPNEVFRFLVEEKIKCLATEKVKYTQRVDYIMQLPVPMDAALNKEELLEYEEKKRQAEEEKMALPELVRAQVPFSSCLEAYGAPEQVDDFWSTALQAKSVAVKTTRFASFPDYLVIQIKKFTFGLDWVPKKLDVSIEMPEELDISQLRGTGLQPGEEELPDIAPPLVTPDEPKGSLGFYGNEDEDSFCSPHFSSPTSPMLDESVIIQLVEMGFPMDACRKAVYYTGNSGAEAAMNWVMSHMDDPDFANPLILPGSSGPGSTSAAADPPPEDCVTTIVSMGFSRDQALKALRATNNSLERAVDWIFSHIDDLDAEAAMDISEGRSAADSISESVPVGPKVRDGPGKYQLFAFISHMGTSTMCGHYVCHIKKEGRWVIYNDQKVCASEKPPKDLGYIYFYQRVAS
How it was run: as §1

USP54 = USP54 (UniProt Q70EL1)
USP54, sequence (Q70EL1 whole entry): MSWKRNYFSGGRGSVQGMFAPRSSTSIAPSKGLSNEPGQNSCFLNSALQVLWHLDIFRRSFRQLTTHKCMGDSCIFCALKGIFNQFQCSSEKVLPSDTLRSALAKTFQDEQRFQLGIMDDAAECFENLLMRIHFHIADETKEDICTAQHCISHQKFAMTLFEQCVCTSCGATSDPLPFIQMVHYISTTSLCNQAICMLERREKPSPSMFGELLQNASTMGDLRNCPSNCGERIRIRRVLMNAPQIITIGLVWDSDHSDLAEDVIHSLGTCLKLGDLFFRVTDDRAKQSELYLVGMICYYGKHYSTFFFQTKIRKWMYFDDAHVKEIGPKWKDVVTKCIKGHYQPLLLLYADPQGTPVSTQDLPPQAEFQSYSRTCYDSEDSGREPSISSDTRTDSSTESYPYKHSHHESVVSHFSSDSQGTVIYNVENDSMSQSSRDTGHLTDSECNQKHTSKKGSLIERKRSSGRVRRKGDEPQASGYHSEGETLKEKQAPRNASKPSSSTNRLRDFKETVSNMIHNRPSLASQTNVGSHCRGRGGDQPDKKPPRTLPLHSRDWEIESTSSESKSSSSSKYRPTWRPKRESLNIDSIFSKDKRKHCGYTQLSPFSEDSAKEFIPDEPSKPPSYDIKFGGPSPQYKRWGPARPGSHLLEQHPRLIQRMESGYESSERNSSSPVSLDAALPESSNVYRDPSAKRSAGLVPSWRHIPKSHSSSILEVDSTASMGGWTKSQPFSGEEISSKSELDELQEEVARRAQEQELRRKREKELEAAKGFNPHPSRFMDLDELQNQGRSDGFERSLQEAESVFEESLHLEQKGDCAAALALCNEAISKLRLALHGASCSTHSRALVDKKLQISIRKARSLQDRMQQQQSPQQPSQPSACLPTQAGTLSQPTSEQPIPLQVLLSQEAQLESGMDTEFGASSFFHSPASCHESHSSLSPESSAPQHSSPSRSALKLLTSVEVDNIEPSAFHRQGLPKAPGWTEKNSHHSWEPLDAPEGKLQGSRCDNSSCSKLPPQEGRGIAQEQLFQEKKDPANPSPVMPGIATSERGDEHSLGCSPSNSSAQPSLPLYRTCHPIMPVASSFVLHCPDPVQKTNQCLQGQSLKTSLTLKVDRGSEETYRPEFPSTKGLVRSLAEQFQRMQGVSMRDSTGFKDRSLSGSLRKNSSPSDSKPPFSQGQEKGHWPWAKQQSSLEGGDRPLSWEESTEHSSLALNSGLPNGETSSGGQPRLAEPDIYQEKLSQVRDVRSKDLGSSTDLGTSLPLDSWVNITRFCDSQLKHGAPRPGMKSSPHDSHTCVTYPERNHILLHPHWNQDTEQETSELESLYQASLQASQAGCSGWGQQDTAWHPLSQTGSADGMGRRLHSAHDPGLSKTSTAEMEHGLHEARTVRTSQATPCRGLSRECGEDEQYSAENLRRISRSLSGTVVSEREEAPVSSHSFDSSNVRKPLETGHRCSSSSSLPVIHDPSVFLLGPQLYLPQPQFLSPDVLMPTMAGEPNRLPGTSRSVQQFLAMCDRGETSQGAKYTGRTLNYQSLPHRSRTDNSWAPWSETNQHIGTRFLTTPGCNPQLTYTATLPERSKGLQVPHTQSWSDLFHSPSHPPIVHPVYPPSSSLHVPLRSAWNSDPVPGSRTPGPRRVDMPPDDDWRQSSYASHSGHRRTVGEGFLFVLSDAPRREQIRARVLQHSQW
How it was run: as §1

USP7 = USP7 (UniProt Q93009)
USP7, sequence (Q93009 whole entry, looked up): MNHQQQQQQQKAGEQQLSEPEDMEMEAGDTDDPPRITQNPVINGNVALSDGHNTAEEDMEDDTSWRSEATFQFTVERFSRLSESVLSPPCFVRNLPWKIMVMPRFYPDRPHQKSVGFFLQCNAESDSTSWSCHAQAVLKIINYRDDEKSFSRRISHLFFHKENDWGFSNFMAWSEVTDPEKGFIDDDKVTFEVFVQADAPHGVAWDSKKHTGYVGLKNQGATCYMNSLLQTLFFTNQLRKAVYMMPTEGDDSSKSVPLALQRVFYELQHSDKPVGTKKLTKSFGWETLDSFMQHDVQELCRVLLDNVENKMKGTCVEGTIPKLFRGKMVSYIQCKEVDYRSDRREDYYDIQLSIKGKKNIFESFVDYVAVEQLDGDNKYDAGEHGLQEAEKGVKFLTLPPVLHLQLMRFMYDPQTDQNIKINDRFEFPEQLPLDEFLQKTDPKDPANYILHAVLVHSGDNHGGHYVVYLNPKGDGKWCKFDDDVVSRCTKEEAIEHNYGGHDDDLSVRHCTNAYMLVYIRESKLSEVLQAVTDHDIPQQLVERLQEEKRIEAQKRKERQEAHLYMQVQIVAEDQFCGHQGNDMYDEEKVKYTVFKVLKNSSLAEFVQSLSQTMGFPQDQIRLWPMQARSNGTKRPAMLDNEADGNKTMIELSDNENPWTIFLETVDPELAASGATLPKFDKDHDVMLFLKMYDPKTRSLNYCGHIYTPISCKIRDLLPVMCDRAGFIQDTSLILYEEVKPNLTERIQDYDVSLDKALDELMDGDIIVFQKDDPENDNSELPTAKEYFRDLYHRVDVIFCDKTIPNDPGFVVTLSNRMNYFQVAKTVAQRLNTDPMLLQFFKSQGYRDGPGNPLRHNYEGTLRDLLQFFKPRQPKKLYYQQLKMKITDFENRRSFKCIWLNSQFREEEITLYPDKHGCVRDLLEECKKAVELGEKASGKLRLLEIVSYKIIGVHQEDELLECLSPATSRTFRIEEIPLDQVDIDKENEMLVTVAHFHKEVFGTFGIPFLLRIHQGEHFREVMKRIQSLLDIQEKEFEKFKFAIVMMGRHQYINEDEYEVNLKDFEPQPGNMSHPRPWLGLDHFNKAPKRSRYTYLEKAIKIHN
How it was run: as §1

USP8 = target: T5, USP8 (UniProt P40818)
T5 sequence (whole entry): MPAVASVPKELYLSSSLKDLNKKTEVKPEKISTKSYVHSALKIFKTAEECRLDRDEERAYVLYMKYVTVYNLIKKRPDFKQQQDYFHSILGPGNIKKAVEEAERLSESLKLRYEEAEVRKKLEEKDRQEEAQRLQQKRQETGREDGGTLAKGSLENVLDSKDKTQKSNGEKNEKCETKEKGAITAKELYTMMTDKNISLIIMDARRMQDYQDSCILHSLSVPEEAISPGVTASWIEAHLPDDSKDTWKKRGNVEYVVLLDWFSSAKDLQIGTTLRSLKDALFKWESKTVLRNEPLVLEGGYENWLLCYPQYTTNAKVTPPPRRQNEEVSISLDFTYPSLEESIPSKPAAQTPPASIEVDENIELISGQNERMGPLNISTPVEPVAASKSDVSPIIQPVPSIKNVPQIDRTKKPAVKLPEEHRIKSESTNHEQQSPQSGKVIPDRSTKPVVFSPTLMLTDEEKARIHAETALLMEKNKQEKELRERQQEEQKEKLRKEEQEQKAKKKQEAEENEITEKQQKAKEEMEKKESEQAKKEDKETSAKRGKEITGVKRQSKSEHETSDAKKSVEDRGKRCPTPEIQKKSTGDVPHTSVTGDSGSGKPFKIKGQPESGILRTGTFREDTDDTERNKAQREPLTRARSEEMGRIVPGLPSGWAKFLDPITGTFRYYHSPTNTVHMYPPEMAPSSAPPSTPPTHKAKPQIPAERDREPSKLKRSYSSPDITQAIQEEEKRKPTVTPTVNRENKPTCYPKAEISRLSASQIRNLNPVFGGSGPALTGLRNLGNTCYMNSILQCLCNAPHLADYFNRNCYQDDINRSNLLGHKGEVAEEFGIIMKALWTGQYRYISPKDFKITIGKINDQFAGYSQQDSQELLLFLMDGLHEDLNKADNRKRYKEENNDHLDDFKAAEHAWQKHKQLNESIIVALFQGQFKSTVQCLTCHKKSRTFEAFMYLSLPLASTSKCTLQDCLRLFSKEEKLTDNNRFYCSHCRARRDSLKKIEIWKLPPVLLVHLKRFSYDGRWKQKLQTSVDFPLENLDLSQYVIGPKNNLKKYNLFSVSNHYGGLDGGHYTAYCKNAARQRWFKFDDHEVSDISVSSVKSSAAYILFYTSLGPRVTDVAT
How it was run: as §1

Measured: log2 ratio of Biotin-Ahx-Ub-VS probe labelling

O=C(CCl)N1CCOC(c2cccc(F)c2)C1 (stereo not drawn)
inactive: USP42 -0.424 | USP46 -0.374 | USP47 -0.467 | USP5 0.362 | USP54 0.45 | USP7 -0.705 | USP8 -0.461
active: USP48 -1.36
